Inconclusive results are not listed. Activity calls are given as the source filed them. Unless noted, calls come from the whole dose curve; as a rule, active = well fitted curve in the direction sought with a large enough effect; inconclusive = small, poorly fitted or top-dose-only effect, or another doubt; inactive = no such curve, though single readings can be large; an effect the other way counts as inactive or inconclusive.
Legend:
[1] = AP1 Signaling Pathway (AID 357; active = well fitted curve in either direction with a large enough effect, not every such curve was filed as active;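 note: ME-180 reporter cells stimulated with EGF at its EC50 level; % is set by controls: 0 for no effect and ±100 for the full control effect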); conditions: ME-180 AP-1-bla reporter, EGF-induced, beta-lactamase ratio, 5 h; at 7.69 µM (top of the series) unless noted
Method in brief: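 Read-out was the 460nm/530nm emission ratio (excitation 405nm) after CCF4 loading for 2.5 hours at room temperature. Cells carried an AP-1-driven beta-lactamase reporter, were stimulated with EC50 EGF plus compound for 5 hours, and AC50 values came from titrations.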

[2] = molecular target: Cytochrome P450 1A2 (Homo sapiens) (UniProt P05177); experiment: p450-cyp1a2 (AID 410; calls by dose curve;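 note: -100% = full effect of reference inhibitor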)
Method in brief: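 Read-out is luminescence from luciferin produced by CYP1A2 demethylation of Luciferin-ME (100uM, at Km). Detection reagent stopped the 60 min NADPH-dependent reaction; signals were normalized to 57 uM furafylline.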

[3] = Stat Signaling Pathway (AID 446; active = well fitted curve in either direction with a large enough effect, not every such curve was filed as active;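 note: ME-180 cervical cancer cells given 40 pM IL-6 alongside compound; SIE-controlled beta-lactamase reporter measured as 460/530 nm FRET emission ratio; % is set by controls: 0 for no effect and ±100 for the full control effect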); conditions: ME-180 (cervical carcinoma) SIE beta-lactamase reporter, IL-6 stimulated, 5 h; at 7.69 µM (top of the series) unless noted
Method in brief: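 Normalization used AC90 stimulation (300 pM IL-6) and AC90 inhibition (125 nM pan-JAK inhibitor at 40 pM IL-6). The underlying signal is SIE-driven beta-lactamase in ME-180 cells after 5 h IL-6 exposure with compound.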

[4] = molecular target: Glucocorticoid receptor (Homo sapiens) (UniProt P04150); experiment: GR-GFP Redistribution (AID 450;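 active = compounds whose dose series gives a full or clear partial fitted curve of increased nuclear translocation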; note: potency is the fitted concentration of half-maximal effect); conditions: U2OS GR-GFP nuclear translocation, laser cytometry, 2 h
Glucocorticoid receptor (Homo sapiens), sequence (P04150 whole entry, looked up, the tested form may be a part): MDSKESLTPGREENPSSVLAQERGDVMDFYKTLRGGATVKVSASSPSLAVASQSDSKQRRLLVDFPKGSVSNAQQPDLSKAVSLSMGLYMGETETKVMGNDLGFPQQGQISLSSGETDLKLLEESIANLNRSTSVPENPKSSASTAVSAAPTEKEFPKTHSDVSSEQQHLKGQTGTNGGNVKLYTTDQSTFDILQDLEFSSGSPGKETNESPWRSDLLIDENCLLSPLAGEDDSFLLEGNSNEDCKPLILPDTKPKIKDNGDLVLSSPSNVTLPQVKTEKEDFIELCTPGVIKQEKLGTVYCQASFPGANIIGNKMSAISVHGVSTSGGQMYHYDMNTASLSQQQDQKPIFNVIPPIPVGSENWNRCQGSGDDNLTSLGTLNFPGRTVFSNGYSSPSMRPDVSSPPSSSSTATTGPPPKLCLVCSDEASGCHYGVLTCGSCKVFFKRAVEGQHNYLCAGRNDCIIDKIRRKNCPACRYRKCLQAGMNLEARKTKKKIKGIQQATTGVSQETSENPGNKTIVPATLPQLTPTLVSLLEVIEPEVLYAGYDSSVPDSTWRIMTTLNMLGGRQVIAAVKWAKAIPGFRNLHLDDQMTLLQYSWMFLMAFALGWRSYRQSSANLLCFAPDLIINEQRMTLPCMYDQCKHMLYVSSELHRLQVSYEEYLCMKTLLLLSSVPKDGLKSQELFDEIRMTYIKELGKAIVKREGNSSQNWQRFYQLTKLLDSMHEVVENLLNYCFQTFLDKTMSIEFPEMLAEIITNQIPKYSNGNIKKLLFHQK

[5] = molecular target: Glucocorticoid receptor (Homo sapiens) (UniProt P04150); experiment: GR-EFC Redistribution (AID 451; calls by dose curve; note: potency is the fitted concentration of half-maximal effect); conditions: CHO-K1 GR-EFC translocation, beta-gal luminescence, 2 h
Method in brief: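 CHO-K1 cells expressing nuclear EA and GR-ED fragments of b-gal; compounds titrated up to 46 uM final, 2 h at 37 C. GR nuclear translocation read as complemented b-gal luminescence after 1 h RT detection.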

[6] = molecular target: Mitogen-activated protein kinase 10 (Mus musculus) (UniProt Q61831); experiment: JNK3 AlphaScreen Assay (AID 530; active = well fitted curve in either direction with a large enough effect, not every such curve was filed as active;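 note: kinase came from lysate of stimulated human HepG2 cells; signal reports phosphorylation of biotinylated GST-cJun 1-79 at Ser73 with 10 µM ATP; % is set by controls: 0 for no effect and ±100 for the full control effect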)
Method in brief: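 HepG2 lysate (IL-1b/TNFa pre-activated) + biotin-GST-cJun 1-79 + anti-pSer73 cJun; cpd titration, 15 min RT; ATP 10 uM start; Tris pH 7.6, MgCl2, DTT, vanadate; beads in EDTA buffer; AlphaScreen.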

[7] = molecular target: 3',5'-cyclic-AMP phosphodiesterase 4B (Homo sapiens) (UniProt Q07343); experiment: qHTS Assay for Inhibitors of PDE-IV (AID 607; active = well fitted activation curve with a large enough effect in the main read-out, with a control signal flat, not every such curve was filed as active; note: % of control where 0% means no effect)
3',5'-cyclic-AMP phosphodiesterase 4B (Homo sapiens), sequence (Q07343 whole entry, looked up): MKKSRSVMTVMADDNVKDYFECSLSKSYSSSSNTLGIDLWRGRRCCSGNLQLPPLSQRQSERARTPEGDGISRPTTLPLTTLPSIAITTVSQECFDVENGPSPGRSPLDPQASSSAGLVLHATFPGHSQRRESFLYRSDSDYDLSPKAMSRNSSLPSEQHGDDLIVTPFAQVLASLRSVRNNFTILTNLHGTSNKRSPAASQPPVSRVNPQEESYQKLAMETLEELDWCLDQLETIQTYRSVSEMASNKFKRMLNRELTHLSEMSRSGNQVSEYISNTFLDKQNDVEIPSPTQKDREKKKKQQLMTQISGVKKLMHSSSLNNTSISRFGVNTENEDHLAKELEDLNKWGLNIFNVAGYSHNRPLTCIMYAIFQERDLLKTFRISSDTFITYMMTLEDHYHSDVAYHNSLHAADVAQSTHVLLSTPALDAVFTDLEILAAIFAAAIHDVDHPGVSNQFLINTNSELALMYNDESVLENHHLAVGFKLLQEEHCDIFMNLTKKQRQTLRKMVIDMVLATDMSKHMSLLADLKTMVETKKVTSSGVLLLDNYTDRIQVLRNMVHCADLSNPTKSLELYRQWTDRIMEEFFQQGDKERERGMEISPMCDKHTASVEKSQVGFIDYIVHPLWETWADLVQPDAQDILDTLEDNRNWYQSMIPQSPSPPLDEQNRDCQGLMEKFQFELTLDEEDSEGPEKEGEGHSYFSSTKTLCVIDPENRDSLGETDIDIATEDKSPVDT
Method in brief: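 HEK293 ACTOne cells with CNG channel (1000/well), endogenous PDE4; membrane potential dye, compounds up to 22.9 uM final. Fluorescence Ex 535/Em 590; RO 20-1724 (100 uM final) as reference.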

[8] = molecular target: Cytochrome P450 2C9 (Homo sapiens) (UniProt P11712); experiment: qHTS Assay for Inhibitors and Substrates of Cytochrome P450 2C9 (AID 883); note: % is set by controls: 0 for no effect and ±100 for the full control effect; nearly all actives have a fitted effect of over 60% in size
Cytochrome P450 2C9 (Homo sapiens), sequence (P11712 whole entry, looked up): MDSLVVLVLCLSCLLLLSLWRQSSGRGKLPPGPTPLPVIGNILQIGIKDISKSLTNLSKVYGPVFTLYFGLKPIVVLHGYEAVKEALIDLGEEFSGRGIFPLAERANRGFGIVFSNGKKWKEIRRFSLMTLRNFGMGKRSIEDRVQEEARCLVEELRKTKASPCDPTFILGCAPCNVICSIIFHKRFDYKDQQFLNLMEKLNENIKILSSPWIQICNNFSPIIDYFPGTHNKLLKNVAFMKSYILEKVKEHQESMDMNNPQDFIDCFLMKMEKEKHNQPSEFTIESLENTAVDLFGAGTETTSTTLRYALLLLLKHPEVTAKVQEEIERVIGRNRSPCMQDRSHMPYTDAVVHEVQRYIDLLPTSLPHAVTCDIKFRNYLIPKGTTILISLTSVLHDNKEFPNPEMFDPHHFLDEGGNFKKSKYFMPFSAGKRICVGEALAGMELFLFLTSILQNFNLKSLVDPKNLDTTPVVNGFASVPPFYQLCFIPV
Method in brief: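 Human CYP2C9 (10nM) with Luciferin-H at 100uM (its KM) in 25mM KPO4; compound preincubated 10 min at 37C, then NADPH regeneration for 60 min at 37C. Luciferin read by luminescence after detection reagent; normalized to 57uM sulphaphenazole as full inhibition.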

[9] = molecular target: Cytochrome P450 2D6 (Homo sapiens) (UniProt P10635); experiment: qHTS Assay for Inhibitors and Substrates of Cytochrome P450 2D6 (AID 891);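 note: luciferin methyl ether substrate demethylated by CYP2D6 with NADPH regeneration; % is set by controls: 0 for no effect and ±100 for the full control effect; nearly all actives have a fitted effect of over 60% in size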
Cytochrome P450 2D6 (Homo sapiens), sequence (P10635 whole entry, looked up): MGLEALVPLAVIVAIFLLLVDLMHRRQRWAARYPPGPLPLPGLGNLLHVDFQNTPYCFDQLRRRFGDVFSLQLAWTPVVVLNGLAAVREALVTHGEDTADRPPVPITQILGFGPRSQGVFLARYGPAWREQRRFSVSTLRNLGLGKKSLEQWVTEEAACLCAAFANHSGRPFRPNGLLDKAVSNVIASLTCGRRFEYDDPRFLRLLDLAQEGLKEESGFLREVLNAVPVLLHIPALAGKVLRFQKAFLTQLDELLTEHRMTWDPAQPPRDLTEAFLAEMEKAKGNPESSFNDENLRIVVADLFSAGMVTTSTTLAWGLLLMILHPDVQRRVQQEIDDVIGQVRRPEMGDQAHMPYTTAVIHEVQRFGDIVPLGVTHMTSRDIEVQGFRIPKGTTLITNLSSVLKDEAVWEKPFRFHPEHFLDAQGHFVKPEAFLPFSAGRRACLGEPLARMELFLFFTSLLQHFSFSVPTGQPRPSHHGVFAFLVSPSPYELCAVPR
Method in brief: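 Luminescent read-out of luciferin formed by 5 nM human CYP2D6 demethylating 30 uM Luciferin-ME EGE (Km level) over 60 min at room temperature after NADPH regeneration addition. Data normalized to full inhibition by 1.43 uM quinidine.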

[10] = molecular target: Cytochrome P450 2C19 (Homo sapiens) (UniProt P33261); experiment: qHTS Assay for Inhibitors and Substrates of Cytochrome P450 2C19 (AID 899); note: % is set by controls: 0 for no effect and ±100 for the full control effect; nearly all actives have a fitted effect of over 60% in size
Cytochrome P450 2C19 (Homo sapiens), sequence (P33261 whole entry, looked up): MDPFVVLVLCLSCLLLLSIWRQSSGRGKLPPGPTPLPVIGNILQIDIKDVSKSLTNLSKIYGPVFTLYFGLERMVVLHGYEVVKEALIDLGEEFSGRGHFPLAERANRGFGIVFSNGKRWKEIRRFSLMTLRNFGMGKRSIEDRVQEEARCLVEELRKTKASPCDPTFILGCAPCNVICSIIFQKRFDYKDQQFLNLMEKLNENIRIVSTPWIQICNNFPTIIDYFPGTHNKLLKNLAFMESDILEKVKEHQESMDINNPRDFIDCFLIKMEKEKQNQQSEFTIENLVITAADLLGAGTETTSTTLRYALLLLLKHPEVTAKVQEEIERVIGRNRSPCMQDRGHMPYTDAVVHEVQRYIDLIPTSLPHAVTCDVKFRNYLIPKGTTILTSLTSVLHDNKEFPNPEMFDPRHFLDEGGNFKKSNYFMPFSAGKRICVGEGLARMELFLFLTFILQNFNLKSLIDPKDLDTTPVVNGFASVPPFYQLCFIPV
Method in brief: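 5 nM human CYP2C19 with 10uM Luciferin-H EGE (at KM) in 50mM KPO4, compound preincubated 10 min at 37C, then NADPH regeneration for 60 min at 37C. Luciferin read by luminescence after detection reagent; normalized to 57uM ketoconazole as full inhibition.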

[11] = molecular target: ATP-dependent 6-phosphofructokinase (Trypanosoma brucei brucei) (UniProt O15648); experiment: qHTS Assay to Find Inhibitors of T. brucei phosphofructokinase: hit validation (AID 492961);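 note: luminescence reports ADP formed as PFK phosphorylates fructose-6-phosphate with ATP; % is set by controls: 0 for no effect and ±100 for the full control effect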
ATP-dependent 6-phosphofructokinase (Trypanosoma brucei brucei), sequence (O15648 whole entry, looked up): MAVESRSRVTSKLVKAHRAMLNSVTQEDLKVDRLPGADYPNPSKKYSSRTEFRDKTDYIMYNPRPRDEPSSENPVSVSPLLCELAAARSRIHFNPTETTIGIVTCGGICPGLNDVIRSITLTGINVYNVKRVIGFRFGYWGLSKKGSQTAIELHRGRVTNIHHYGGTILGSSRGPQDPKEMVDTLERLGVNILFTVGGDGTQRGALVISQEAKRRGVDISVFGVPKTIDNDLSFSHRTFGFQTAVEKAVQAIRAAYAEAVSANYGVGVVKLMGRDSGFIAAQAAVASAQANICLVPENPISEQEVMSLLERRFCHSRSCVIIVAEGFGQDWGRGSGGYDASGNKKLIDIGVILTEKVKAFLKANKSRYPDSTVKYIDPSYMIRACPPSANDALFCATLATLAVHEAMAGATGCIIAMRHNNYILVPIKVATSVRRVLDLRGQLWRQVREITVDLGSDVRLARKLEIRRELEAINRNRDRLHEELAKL
Method in brief: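 Compounds titrated; %activity normalized to 0x and 1x enzyme controls, curve-fitted. Readout: ADP-Glo luminescence after 45 min room-temperature reaction of 1.25 nM PFK, 0.1 mM ATP, 0.5 mM F6P, pH 8.0.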

[12] = molecular target: Ubiquitin carboxyl-terminal hydrolase 1 (Homo sapiens) (UniProt O94782); experiment: Inhibitors of USP1/UAF1: Pilot qHTS (AID 504865);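 note: rhodamine fluorescence freed from ubiquitin-rhodamine substrate followed over time; top concentration of the series differs between compounds; % is set by controls: 0 for no effect and ±100 for the full control effect; nearly all actives have a fitted effect of over 35% in size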
Ubiquitin carboxyl-terminal hydrolase 1 (Homo sapiens), sequence (O94782 whole entry, looked up): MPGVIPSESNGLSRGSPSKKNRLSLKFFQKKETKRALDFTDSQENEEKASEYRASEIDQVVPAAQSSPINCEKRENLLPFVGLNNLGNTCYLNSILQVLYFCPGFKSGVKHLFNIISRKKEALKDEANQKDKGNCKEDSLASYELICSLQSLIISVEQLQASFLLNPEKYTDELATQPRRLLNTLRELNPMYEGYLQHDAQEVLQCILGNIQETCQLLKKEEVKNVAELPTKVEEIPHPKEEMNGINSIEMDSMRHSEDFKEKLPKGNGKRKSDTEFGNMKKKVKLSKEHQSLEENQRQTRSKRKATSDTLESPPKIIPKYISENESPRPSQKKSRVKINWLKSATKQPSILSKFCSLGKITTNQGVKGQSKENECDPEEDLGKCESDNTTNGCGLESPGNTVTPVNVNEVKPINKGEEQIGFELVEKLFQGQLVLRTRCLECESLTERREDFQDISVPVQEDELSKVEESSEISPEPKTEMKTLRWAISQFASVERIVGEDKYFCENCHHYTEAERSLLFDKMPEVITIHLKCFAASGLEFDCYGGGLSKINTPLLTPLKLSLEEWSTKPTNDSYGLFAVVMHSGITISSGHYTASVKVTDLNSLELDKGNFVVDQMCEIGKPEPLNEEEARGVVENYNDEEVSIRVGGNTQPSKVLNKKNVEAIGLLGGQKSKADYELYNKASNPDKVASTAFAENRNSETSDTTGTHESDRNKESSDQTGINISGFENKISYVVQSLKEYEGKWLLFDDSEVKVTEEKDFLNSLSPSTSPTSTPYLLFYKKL
Method in brief: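 USP1/UAF1 complex (1nM) preincubated with compound 15 min at room temperature, then Ub-Rho substrate (150nM final) added. Fluorescence read kinetically at 480/540 nm, 6 reads every 60 seconds. Buffer: 50mM HEPES pH 7.8, 0.5mM EDTA, 0.1 mg/ml BSA, 1mM TCEP, 0.01% Tween-20.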

[13] = molecular target: Luciferin 4-monooxygenase (Photinus pyralis) (UniProt P08659); experiment: Biochemical firefly luciferase enzyme assay for NPC (AID 624030);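 note: purified P. pyralis luciferase at 10 nM with luciferin and ATP substrate; 0% = DMSO and -100% = full luciferase inhibition by PTC124 control; nearly all actives have a fitted effect of over 70% in size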
Luciferin 4-monooxygenase (Photinus pyralis), sequence (P08659 whole entry, looked up): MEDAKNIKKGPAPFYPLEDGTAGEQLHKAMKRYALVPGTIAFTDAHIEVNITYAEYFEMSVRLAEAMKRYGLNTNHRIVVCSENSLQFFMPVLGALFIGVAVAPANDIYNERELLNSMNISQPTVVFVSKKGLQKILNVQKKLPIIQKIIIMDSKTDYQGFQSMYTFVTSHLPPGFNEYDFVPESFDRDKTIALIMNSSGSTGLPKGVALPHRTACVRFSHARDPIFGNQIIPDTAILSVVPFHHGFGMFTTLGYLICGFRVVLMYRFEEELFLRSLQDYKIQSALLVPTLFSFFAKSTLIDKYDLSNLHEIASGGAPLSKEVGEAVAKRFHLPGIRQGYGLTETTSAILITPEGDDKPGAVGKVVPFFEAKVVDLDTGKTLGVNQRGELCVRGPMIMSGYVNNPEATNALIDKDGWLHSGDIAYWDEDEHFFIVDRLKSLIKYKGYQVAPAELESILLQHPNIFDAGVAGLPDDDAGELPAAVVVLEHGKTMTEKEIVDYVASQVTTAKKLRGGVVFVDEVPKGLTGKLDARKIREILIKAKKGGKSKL
Method in brief: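 Purified P. pyralis luciferase at 10 nM in 50 mM Tris Acetate (final), luminescence read within 5 minutes of enzyme addition to compounds. Activity normalised to PTC124 versus DMSO; concentration-response curves classed by r2, magnitude and activity.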

[14] = S16 Schwann cell PMP22 intronic element firefly luciferase assay (AID 624032);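 note: plate controls were DMSO for no effect and PTC124 positive control mean for full effect; nearly all actives have a fitted effect of over 30% in size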
Method in brief: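 Rat S16 Schwann cells stably carrying firefly luciferase driven by a PMP22 intronic element, in 10% FBS, treated 24 h at 37 C. ONE-Glo luminescence normalized to PTC124 control and DMSO (0%); curves classed by r2, magnitude and activity.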

[15] = S16 Schwann cell PMP22 intronic element beta-lactamase assay (AID 624044; calls by dose curve;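 note: 0% = DMSO and -100% = potassium clavulanate positive control; nearly all actives have a fitted effect of over 15% in size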)
Method in brief: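 Beta-lactamase reporter under a PMP22 intronic regulatory element in stable S16 rat Schwann cells; 24 h compound exposure. 460 nm blue signal normalized between DMSO (0%) and potassium clavulanate, with 535 nm FRET tracking viability; curves classed by r2 and response.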

[16] = qHTS profiling for inhibitors of Plasmodium falciparum proliferation (AID 504749);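 note: 0% = DMSO vehicle and full inhibition = artemisinin control; nearly all actives have a fitted effect of over 60% in size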; conditions: P. falciparum in erythrocytes, SYBR Green DNA, 72 h, at 28.7 µM (top of the series)
Method in brief: (§1)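 SYBR Green fluorescence (ex 485 nm, em 535 nm) reports parasite DNA after 72 h compound exposure of infected red cells at 0.3% parasitemia, 2.5% hematocrit; signal normalized to 0.29 uM artemisinin and vehicle wells.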

3D7 = experiment: as above; conditions: P. falciparum in erythrocytes, SYBR Green DNA, 72 h; series mostly up to 28.7 µM
Method in brief: as §1

7G8 = experiment: as above; conditions: P. falciparum in erythrocytes, SYBR Green DNA, 72 h; series mostly up to 28.7 µM
Method in brief: as §1

AA1029 = experiment: as above; conditions: P. falciparum in erythrocytes, SYBR Green DNA, 72 h; series mostly up to 28.7 µM
Method in brief: as §1

AS120 = experiment: as above; conditions: P. falciparum in erythrocytes, SYBR Green DNA, 72 h; series mostly up to 28.7 µM
Method in brief: as §1

ATS189 = experiment: as above; conditions: P. falciparum in erythrocytes, SYBR Green DNA, 72 h; series mostly up to 28.7 µM
Method in brief: as §1

ATS95 = experiment: as above; conditions: P. falciparum in erythrocytes, SYBR Green DNA, 72 h; series mostly up to 28.7 µM
Method in brief: as §1

C2A = experiment: as above; conditions: P. falciparum in erythrocytes, SYBR Green DNA, 72 h; series mostly up to 28.7 µM
Method in brief: as §1

CP185 = experiment: as above; conditions: P. falciparum in erythrocytes, SYBR Green DNA, 72 h; series mostly up to 28.7 µM
Method in brief: as §1

CP191 = experiment: as above; conditions: P. falciparum in erythrocytes, SYBR Green DNA, 72 h; series mostly up to 28.7 µM
Method in brief: as §1

CP192 = experiment: as above; conditions: P. falciparum in erythrocytes, SYBR Green DNA, 72 h; series mostly up to 28.7 µM
Method in brief: as §1

CP194 = experiment: as above; conditions: P. falciparum in erythrocytes, SYBR Green DNA, 72 h; series mostly up to 28.7 µM
Method in brief: as §1

CP201 = experiment: as above; conditions: P. falciparum in erythrocytes, SYBR Green DNA, 72 h; series mostly up to 28.7 µM
Method in brief: as §1

CP203 = experiment: as above; conditions: P. falciparum in erythrocytes, SYBR Green DNA, 72 h; series mostly up to 28.7 µM
Method in brief: as §1

CP211 = experiment: as above; conditions: P. falciparum in erythrocytes, SYBR Green DNA, 72 h; series mostly up to 28.7 µM
Method in brief: as §1

CP215 = experiment: as above; conditions: P. falciparum in erythrocytes, SYBR Green DNA, 72 h; series mostly up to 28.7 µM
Method in brief: as §1

CP217 = experiment: as above; conditions: P. falciparum in erythrocytes, SYBR Green DNA, 72 h; series mostly up to 28.7 µM
Method in brief: as §1

CP237 = experiment: as above; conditions: P. falciparum in erythrocytes, SYBR Green DNA, 72 h; series mostly up to 28.7 µM
Method in brief: as §1

CP238 = experiment: as above; conditions: P. falciparum in erythrocytes, SYBR Green DNA, 72 h; series mostly up to 28.7 µM
Method in brief: as §1

CP247 = experiment: as above; conditions: P. falciparum in erythrocytes, SYBR Green DNA, 72 h; series mostly up to 28.7 µM
Method in brief: as §1

CP250 = experiment: as above; conditions: P. falciparum in erythrocytes, SYBR Green DNA, 72 h; series mostly up to 28.7 µM
Method in brief: as §1

COc1cccc2c1C(=O)c1c(O)c3c(c(O)c1C2=O)C[C@](O)(C(=O)CO)C[C@@H]3O[C@H]1C[C@H](N)[C@@H](O)[C@H](C)O1
inactive: activity change, negative = inhibition [1] 13.6% | Potency [2] | activity, negative = inhibition [3] 15.8% | Potency [4] > 46 µM | Potency [5] > 9.22 µM | Potency [6] | Potency [7] | Potency [8] | Potency [9] | Potency [10] | outcome [11] | Potency [12] | outcome [13] | Potency [14] | outcome [15] | activity, negative = inhibition ([16]; parasite line A) 6.65% | activity, negative = inhibition ([16]; parasite line B) 5.26% | Potency (3D7) | Potency (7G8) | Potency (AA1029) | Potency (AS120) | Potency (ATS189) | Potency (ATS95) | Potency (C2A) | Potency (CP185) | Potency (CP191) | Potency (CP192) | Potency (CP194) | Potency (CP201) | Potency (CP203) | Potency (CP211) | Potency (CP215) | Potency (CP217) | Potency (CP237) | Potency (CP238) | Potency (CP247) | Potency (CP250)
